Each structure is given as a SMILES string. This is part of a sample that, as a whole, favours compounds with a hit. Of some 83,000 tested, about 20% had one in any assay.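 In brief: 96-well plates, 48 h treatment, single concentration, percent growth endpoint.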 A number with no mark means an inactive call. The source made the active and inactive calls. How the source made its calls: active means growth percent below 10; inactive means the rest.

Nine molecules from PubChem BioAssay (NCI) can be followed below.

Test systems include SR leukemia; RPMI-8226 leukemia; OVCAR-8 ovarian; OVCAR-5 ovarian; OVCAR-4 ovarian; SK-OV-3 ovarian; IGROV1 ovarian; OVCAR-3 ovarian; HS 578T breast; T-47D breast; BT-549 breast; MDA-MB-435 melanoma; SW-620 colon; MCF7 breast; HCT-116 colon; HCC-2998 colon; KM12 colon; NCI/ADR-RES ovarian.
What all share (assay): NCI-60 one-dose screen, 48 h (100 = growth as untreated, 0 = no growth, -100 = all killed)
Common to all, as to settings: 10 µM unless noted

As to `CN1CCN(c2ccc(NC3=CC(=O)c4ncncc4C3=O)cc2)CC1`, the growth in the test on SR leukemia was -5.62% (active); in the test with RPMI-8226 leukemia, -29.1% (active); in the test on OVCAR-8 ovarian it was -53.2% (active); in the test on OVCAR-5 ovarian it was -92.3% (active); in the test with OVCAR-4 ovarian, -99% (active); with SK-OV-3 ovarian, -63.7% (active). The growth is -86.6% (active) in the test on IGROV1 ovarian; -58.6% (active) in the test with OVCAR-3 ovarian; -19.6% (active) in the test with HS 578T breast; -48.2% (active) with T-47D breast; -90.9% (active) with BT-549 breast; -90.3% (active) with MDA-MB-435 melanoma. For the same molecule, the growth was -64.1% (active) with SW-620 colon; -64.3% (active) in the test with MCF7 breast; -53.6% (active) in the test with HCT-116 colon; -78.2% (active) in the test with HCC-2998 colon; -75.9% (active) in the test on KM12 colon.

In the case of `Cc1cc(Cl)nc(N2CCN(CCNc3ccnc4cc(Cl)ccc34)CC2)n1`, the growth in the test on SR leukemia was -7.81% (active); with RPMI-8226 leukemia it was 13.5%; in the test on OVCAR-8 ovarian, 61.5%; in the test on OVCAR-5 ovarian it was 66.6%; with OVCAR-4 ovarian it was 40.1%; in the test with SK-OV-3 ovarian, 56.9%. For the same molecule, the growth is 61% with IGROV1 ovarian; 60.7% in the test with OVCAR-3 ovarian; 76.8% in the test with HS 578T breast; 19.5% with T-47D breast; 47% in the test on BT-549 breast; 50.2% in the test with MDA-MB-435 melanoma. Besides, the growth in the test with SW-620 colon was 45.3%; with MCF7 breast it was 26.8%; in the test with HCT-116 colon, 25.3%; in the test on HCC-2998 colon it was -3.07% (active); in the test on KM12 colon it was 55.7%.

On to `CN1C(=O)/C(=C/c2ccc(C(=O)Nc3ncc(Cc4cc(Cl)ccc4Cl)s3)cc2)SC1=S`, for which the growth with SR leukemia is 63.9%; with RPMI-8226 leukemia, 57%; in the test with OVCAR-8 ovarian it was 80.8%; in the test with OVCAR-5 ovarian, 70.7%; with OVCAR-4 ovarian, 57%; with SK-OV-3 ovarian, 71.1%. For the same molecule, the growth with IGROV1 ovarian was 56.9%; with OVCAR-3 ovarian it was 80.1%; with HS 578T breast, 80.9%; in the test on T-47D breast, 59.8%; with BT-549 breast it was 85.2%; in the test on MDA-MB-435 melanoma, 5.7% (active). The growth is 62.8% in the test with SW-620 colon; 67.4% with MCF7 breast; 60.9% with HCT-116 colon; 83.1% with HCC-2998 colon; 49.8% in the test on KM12 colon.

Regarding `C/C=C1/CN(CCCCC)CC[C@H]1C(=O)c1cc2ccccc2[nH]1`, the growth is 98.4% in the test with SR leukemia; 94.9% in the test with RPMI-8226 leukemia; 91.7% in the test on OVCAR-8 ovarian; 96.3% in the test with OVCAR-5 ovarian; 86.6% in the test on OVCAR-4 ovarian; 83.3% with SK-OV-3 ovarian. Also, the growth was 98.5% in the test with IGROV1 ovarian; 94% in the test with OVCAR-3 ovarian; 97.3% in the test on HS 578T breast; 93.6% in the test with NCI/ADR-RES ovarian; 97.4% in the test on BT-549 breast; 97.8% in the test with MDA-MB-435 melanoma. Moreover, the growth with SW-620 colon is 87%; in the test with MCF7 breast, 89.3%; in the test with HCT-116 colon it was 66.5%; in the test on HCC-2998 colon, 101%; with KM12 colon it was 109%.

Turning to `CCCCNC(=O)c1ccc2c(c1)nc(-c1ccccc1)n2C1CCCCC1`, the growth in the test on SR leukemia was 69.2%; in the test with RPMI-8226 leukemia it was 88.3%; in the test on OVCAR-8 ovarian, 102%; in the test on OVCAR-5 ovarian, 102%; with OVCAR-4 ovarian, 102%; with IGROV1 ovarian it was 109%. Further, the growth in the test on OVCAR-3 ovarian was 115%; with HS 578T breast it was 110%; with NCI/ADR-RES ovarian it was 98%; in the test with T-47D breast, 88.1%; with BT-549 breast, 99.7%; in the test on MDA-MB-435 melanoma, 99.9%. Further, the growth in the test with SW-620 colon was 107%; in the test with MCF7 breast, 82.1%; with HCT-116 colon, 93.1%; in the test on HCC-2998 colon, 102%; in the test on KM12 colon, 88.4%.

On to `O=c1c2ccccc2n(C[C@H]2CO2)c2ccccc12`, for which the growth in the test with SR leukemia was 8.95% (active); with RPMI-8226 leukemia it was 1.45% (active); in the test with OVCAR-8 ovarian, 4.1% (active); in the test on OVCAR-5 ovarian, -12.7% (active); in the test on OVCAR-4 ovarian, 7.68% (active); in the test on IGROV1 ovarian it was -52.3% (active). For the same molecule, the growth with OVCAR-3 ovarian is -19.7% (active); with HS 578T breast, 6.14% (active); with NCI/ADR-RES ovarian, -14.3% (active); in the test on T-47D breast, 12.6%; with BT-549 breast, -4.38% (active); with MDA-MB-435 melanoma, -61.5% (active). Further, the growth with SW-620 colon was 0.352% (active); in the test on MCF7 breast it was -4.75% (active); with HCT-116 colon, 2.21% (active); in the test with HCC-2998 colon it was -70% (active); with KM12 colon, -16.4% (active).

For the molecule `Cc1ncc(C(=O)Nc2ccc(CN3CCN(C)CC3)c(C(F)(F)F)c2)cc1C#Cc1cnc(N)c2ccc(C#N)cc12`, the growth in the test with SR leukemia is 4.87% (active); in the test with RPMI-8226 leukemia, 7.42% (active); in the test with OVCAR-8 ovarian, 3.22% (active); with OVCAR-5 ovarian it was -24.7% (active); in the test on OVCAR-4 ovarian, -7.66% (active); in the test on IGROV1 ovarian it was -43.9% (active). For the same molecule, the growth with OVCAR-3 ovarian is 25%; with HS 578T breast, -8.89% (active); in the test with NCI/ADR-RES ovarian, 39%; with T-47D breast it was 19%; with BT-549 breast it was 43.5%; in the test on MDA-MB-435 melanoma it was -28.4% (active). Besides, the growth in the test on SW-620 colon is 6.41% (active); in the test on MCF7 breast, 11.5%; in the test with HCT-116 colon it was -19.9% (active); with HCC-2998 colon, 34.1%; with KM12 colon, 3.87% (active).

`COc1ccc(/C=N/NC(=O)Cn2c(-c3ccc(S(C)(=O)=O)cc3)nc3ccccc32)cc1`: the growth in the test on SR leukemia is 100%; in the test on RPMI-8226 leukemia, 105%; in the test on OVCAR-8 ovarian, 111%; in the test on OVCAR-5 ovarian, 99.7%; in the test with OVCAR-4 ovarian, 117%; with SK-OV-3 ovarian, 117%. The growth was 103% with OVCAR-3 ovarian; 92.4% in the test on HS 578T breast; 104% with NCI/ADR-RES ovarian; 103% in the test on BT-549 breast; 97.8% with MDA-MB-435 melanoma; 97.6% with SW-620 colon. Also, the growth in the test with MCF7 breast is 88.6%; with HCT-116 colon, 91.7%; in the test with HCC-2998 colon it was 95.7%; with KM12 colon it was 104%.

`Oc1nc(NCc2ccccc2)sc1/C=C1\C=Nc2ncccc21`: the growth in the test on SR leukemia is 2.17% (active); in the test with RPMI-8226 leukemia, 87.1%; in the test with OVCAR-8 ovarian, 47.9%; in the test on OVCAR-5 ovarian, 82.2%; in the test on OVCAR-4 ovarian it was 96.4%; in the test with IGROV1 ovarian, 67.2%. The growth with OVCAR-3 ovarian was 53.5%; in the test with HS 578T breast it was 53.2%; in the test on NCI/ADR-RES ovarian, 73.7%; in the test on T-47D breast, 63.6%; in the test with BT-549 breast, 42.7%; in the test with MDA-MB-435 melanoma, 74.2%. The growth in the test on SW-620 colon was 44.5%; with MCF7 breast, 42%; in the test with HCT-116 colon, 24.3%; in the test on HCC-2998 colon, 102%; with KM12 colon, 55%.
